Eight molecules from PubChem BioAssay (NCI) can be followed below.

Test in all cases: NCI-60 one-dose screen, 48 h (100 = growth as untreated, 0 = no growth, -100 = all killed)
What all share (settings): 10 µM unless noted

Assay [1] has as its system SR leukemia.
In assay [2] the test system is RPMI-8226 leukemia.
Assay [3] deals with OVCAR-8 ovarian.
The test system of assay [4] is OVCAR-5 ovarian.
For assay [5], the system named is OVCAR-4 ovarian.
The subject of assay [6] is SK-OV-3 ovarian.
Assay [7] has as its system IGROV1 ovarian.
In assay [8] the test system is OVCAR-3 ovarian.
Assay [9] relates to HS 578T breast.
In assay [10] the test system is NCI/ADR-RES ovarian.
The test system of assay [11] is T-47D breast.
Assay [12] deals with BT-549 breast.
Assay [13] has as its system MDA-MB-435 melanoma.
For assay [14], the system named is SW-620 colon.
For assay [15], the system named is MCF7 breast.
The subject of assay [16] is HCT-116 colon.
The subject of assay [17] is HCC-2998 colon.
In assay [18] the test system is KM12 colon.

Molecules are shown by their SMILES. About 83,000 compounds went through this panel and 20% of them were active in at least one assay; those are over-represented in the sample as a whole.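 Results are percent growth after 48 hours of single-concentration exposure. 100 means growth as in untreated cells, lower positive values show inhibition; negative values down to -100 show cell death.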 Unmarked numbers belong to inactive results. Active and inactive are the calls of the source. The calls were made as follows: active = growth percent below 10; inactive = the rest.

`Cc1ccc(NC(=O)c2ccc(CN3CCN(C)CC3)cc2)cc1Oc1ccc(-c2[nH]nc3ncnc(N)c23)cc1`: the growth was 80.2% in assay [1]; 75.5% in assay [2]; 99.5% in assay [3]; 101% in assay [4]; 99.1% in [5]; 93.7% in assay [6]. In addition, the growth is 90% in [7]; 88.4% in assay [8]; 82.8% in assay [9]; 100% in assay [10]; 81.4% in [11]; 93% in assay [12]. For the same molecule, the growth is 86.4% in assay [13]; 80.2% in assay [14]; 35.7% in assay [15]; 81.9% in assay [16]; 124% in assay [17]; 56.3% in assay [18].
Turning to `COC(=O)c1ccc(NC2=C/C(=N/S(=O)(=O)c3ccc(C(=O)O)cc3)c3ccccc3C2=O)cc1`, the growth in assay [1] is 0.0887% (active); in assay [2], 2.88% (active); in [3] it was 9.15% (active); in assay [4] it was 18.8%; in [5], -56.5% (active); in assay [6] it was 106%. The growth in [7] is 11.3%; in assay [8], -28.6% (active); in [9], -13.6% (active); in assay [10] it was 4.23% (active); in assay [11] it was 4.9% (active); in assay [12] it was 84.2%. Moreover, the growth was -93.1% (active) in assay [13]; -30% (active) in assay [14]; -58.2% (active) in [15]; 5.32% (active) in assay [16]; 105% in assay [17]; 51.1% in [18].
On to `CCCSc1nc(Nc2ccc(/C(C)=N\NC(N)=S)cc2)c(C#N)c(-c2ccccc2)n1`, for which the growth is 57.1% in [1]; 67.5% in assay [2]; 56% in assay [3]; 85.5% in assay [4]; 58.7% in assay [5]; 125% in assay [6]. In addition, the growth in assay [7] was 86.9%; in assay [8], 31.4%; in assay [9], 62.5%; in assay [10], 53.5%; in assay [11], 63.4%; in assay [12] it was 88.5%. In addition, the growth in [13] was 87.5%; in assay [14], 84.1%; in [15] it was 47.9%; in [16], 49%; in [17], 89.5%; in assay [18] it was 54.9%.
Take `C=CCn1c(SCC(=O)Nc2ccc(C(=O)/C=C/c3ccc(Br)cc3)cc2)nnc1-c1c[nH]c2ccccc12`: the growth in assay [1] is 70.3%; in [2], 3.64% (active); in assay [3], 81.2%; in [4], 99.4%; in assay [5], 74.7%; in assay [6], 91.8%. For the same molecule, the growth in [7] was 76.4%; in assay [8], 86.9%; in [9] it was 89.9%; in assay [10] it was 101%; in [11] it was 60.7%; in [12] it was 119%. For the same molecule, the growth is 94.7% in assay [13]; 92.3% in assay [14]; 22.8% in [15]; -60.7% (active) in assay [16]; 109% in assay [17]; 89.3% in assay [18].
For `COc1ccccc1NCc1cccn1Cc1ccc(F)cc1`, the growth is 100% in [1]; 95.2% in assay [2]; 103% in assay [3]; 95.7% in [4]; 96.9% in assay [5]; 116% in assay [6]. In addition, the growth in assay [7] was 88.8%; in assay [8], 112%; in [9] it was 105%; in [10], 93.7%; in assay [11] it was 97%; in assay [12] it was 93.3%. The growth in assay [13] was 99.6%; in assay [14] it was 98.2%; in assay [15], 93.1%; in [16], 93.8%; in [17], 105%; in [18], 95.9%.
With `Cn1cc(-c2cc(N)n3nc(-c4cn(C)c5ccccc45)cc3n2)c2ccccc21`, the growth in assay [1] was -9.33% (active); in [2] it was 18.7%; in assay [3] it was 85.4%; in assay [4], 114%; in assay [5] it was 95%; in assay [6], 137%. Also, the growth in assay [7] is 104%; in [8], 101%; in assay [9], 124%; in assay [10] it was 91.3%; in assay [11], 90%; in [12], 128%. The growth was 0.548% (active) in assay [13]; 85.9% in [14]; 44.8% in assay [15]; 62.1% in assay [16]; 78.5% in assay [17]; 72.7% in [18].
As to `COc1ccccc1C(=O)Nc1cccc2c1C(=O)C(=O)C=C2`, the growth is 58.2% in assay [1]; 88.3% in [2]; 102% in assay [3]; 114% in [4]; 74.8% in [5]; 114% in [6]. Further, the growth in assay [7] was 79.2%; in [8], 13.1%; in [9] it was 102%; in assay [10] it was 113%; in [11], 98.8%; in assay [12] it was 96.3%. Further, the growth in [13] was 96.8%; in [14], 94.2%; in [15] it was 81%; in assay [16] it was 99%; in assay [17] it was 122%; in assay [18], 99.3%.
For `C=CCOc1cccc(/C=C2\SC(=S)N(C3CC(=O)N(c4ccc(Br)cc4)C3=O)C2=O)c1` (centres undefined), the growth in [1] was 93.7%; in assay [2] it was 96.4%; in [3] it was 99.9%; in assay [4] it was 108%; in assay [5], 109%; in [6] it was 88%. For the same molecule, the growth was 103% in assay [7]; 108% in assay [8]; 106% in assay [9]; 99.9% in [10]; 95.9% in assay [11]; 109% in [12]. The growth was 109% in assay [13]; 108% in [14]; 90.7% in assay [15]; 100% in [16]; 115% in [17]; 97.6% in assay [18].
